# Data reported in article PMC4336329 (PLoS ONE, 2015).
# In all, about 310,000 compounds went through this assay and about 14,000 (4.5%) showed an effect of 50% or more. Effects have a minus sign here. What follows is part of a selection rich in strong results, with near analogues and random picks from the rest.
# Molecular target: human ether-à-go-go-related gene (hERG) potassium channel (human, UniProt Q12809)
# Test: primary screen, population patch clamp on CHO cells stably expressing hERG; higher = less effect of the substance
# 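Further: peak tail current of the secondary pulse compared with the same well before compound.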
# human ether-à-go-go-related gene (hERG) potassium channel, sequence (Q12809 whole entry, looked up): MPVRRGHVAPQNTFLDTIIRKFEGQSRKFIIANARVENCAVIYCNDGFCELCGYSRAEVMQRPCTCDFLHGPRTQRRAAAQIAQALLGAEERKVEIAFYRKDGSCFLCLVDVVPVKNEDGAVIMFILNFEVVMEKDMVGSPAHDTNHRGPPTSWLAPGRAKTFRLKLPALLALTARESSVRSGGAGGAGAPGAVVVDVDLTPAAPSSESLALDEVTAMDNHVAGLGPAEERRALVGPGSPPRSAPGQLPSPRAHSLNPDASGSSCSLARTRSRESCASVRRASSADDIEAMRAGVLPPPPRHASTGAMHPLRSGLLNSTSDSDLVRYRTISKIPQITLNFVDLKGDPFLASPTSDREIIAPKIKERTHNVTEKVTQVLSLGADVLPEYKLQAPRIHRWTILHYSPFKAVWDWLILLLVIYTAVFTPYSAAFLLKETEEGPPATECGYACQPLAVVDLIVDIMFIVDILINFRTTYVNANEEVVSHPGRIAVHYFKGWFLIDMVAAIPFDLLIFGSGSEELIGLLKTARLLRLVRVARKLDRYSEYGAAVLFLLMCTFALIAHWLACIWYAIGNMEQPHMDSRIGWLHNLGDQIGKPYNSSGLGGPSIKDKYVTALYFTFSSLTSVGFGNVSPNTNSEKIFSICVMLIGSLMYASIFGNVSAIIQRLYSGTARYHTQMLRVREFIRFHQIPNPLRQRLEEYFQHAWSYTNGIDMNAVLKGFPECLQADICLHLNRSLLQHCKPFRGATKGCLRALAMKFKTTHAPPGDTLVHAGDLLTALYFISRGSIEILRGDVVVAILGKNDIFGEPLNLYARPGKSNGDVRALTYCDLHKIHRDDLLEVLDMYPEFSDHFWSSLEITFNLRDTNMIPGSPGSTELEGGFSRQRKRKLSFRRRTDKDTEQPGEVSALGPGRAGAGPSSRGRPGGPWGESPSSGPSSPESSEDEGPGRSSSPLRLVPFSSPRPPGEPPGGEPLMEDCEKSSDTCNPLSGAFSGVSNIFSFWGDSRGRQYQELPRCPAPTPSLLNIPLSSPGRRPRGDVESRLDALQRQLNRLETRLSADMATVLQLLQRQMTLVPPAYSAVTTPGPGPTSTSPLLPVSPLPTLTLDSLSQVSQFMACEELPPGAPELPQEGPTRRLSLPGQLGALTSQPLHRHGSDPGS
row,SMILES,"hERG current change (%, negative = inhibition) at 10uM [%]"
1,COc1cccc(NC(=O)[C@@H]2CCCN2S(=O)(=O)c2cccc3cccnc23)c1,-5.87
2,Cl.Nc1nc(-c2ccc3c(c2)OCCO3)cs1,19.4
3,CCN(c1ccccc1)S(=O)(=O)c1ccc(Cl)c(C(=O)OCC(=O)c2[nH]c(C)c(C(C)=O)c2C)c1,-22.6
4,CN1CCN(CCc2nc3cc(NC(=O)c4ccco4)ccc3n2C)CC1,4.18
5,COc1ccc(-n2c(CN3CCN(Cc4ccccc4)CC3)nc3ccc([N+](=O)[O-])cc3c2=O)c(OC)c1,-51.1
6,CCOC(=O)c1ccc(N2C(=O)CC(Nc3ccc(CCO)cc3)C2=O)cc1 (stereo not drawn),-25.5
7,CCN(CC)CCNC(C(=O)Nc1ccc([N+](=O)[O-])cc1Br)c1ccccc1 (stereo not drawn),-77
8,Cc1ccc(S(=O)(=O)[N-]c2nc3ccccc3nc2-n2cc[n+](Cc3ccccc3)c2)cc1,11
9,O=C(Cc1cccs1)N/N=C/C(Br)=C/c1ccccc1,10.1
10,Cc1cc(C(=O)CN2C(=O)CN(C)C2=O)c(C)n1-c1cccc(S(=O)(=O)N2CCOCC2)c1,-49.8
11,Cc1cc(C(=O)NC2CC(C)(C)Cc3c2cnn3-c2ccc(F)cc2)no1 (stereo not drawn),-32.8
12,CCOCCN1CCN(c2c(C)c(C)nc3cc(-c4cc(OC)cc(OC)c4)nn23)CC1,-73.3
13,O=[N+]([O-])c1ccc(C[n+]2cccc3c4ccccc4ccc32)cc1.[Br-],-40.5
14,CN(C)S(=O)(=O)c1cccc(C(=O)NCc2ccco2)c1,10.7
15,Fc1ccc(C(c2nnnn2C2CCCC2)N(Cc2ccco2)CC2CCCO2)cc1 (stereo not drawn),-28
16,Cc1occc1C(=O)N1CCCC(N2CCN(c3cccc(C(F)(F)F)c3)CC2)C1 (stereo not drawn),-38.9
17,O=C(CC1C(=O)NCCN1Cc1c(F)cccc1Cl)NCCCn1cccn1 (stereo not drawn),10.8
18,Cn1c(=O)c2c(nc(Br)n2CC(=O)c2cccs2)n(C)c1=O,-6.03
19,COc1cccc(OCC(O)CN2CCN(C(c3ccccc3)c3ccccc3)CC2)c1.Cl (stereo not drawn),-43.6
20,C/C=C(\C)CN1CCC(Oc2cc(C(=O)NC3CC3)ccc2OC)CC1,-64.5

row,SMILES,"hERG current change (%, negative = inhibition) at 10uM [%]"
1,COc1ccc(CCn2c(N3CCOCC3)nc3c2c(=O)[nH]c(=O)n3C)cc1,-15.5
2,CN(C)c1ccc(NC(=O)CN2C3CCCC2CC(NC(=O)c2ccccc2)C3)cc1 (stereo not drawn),-65.3
3,O=C(c1noc2c1CCCC2)N1CCc2c([nH]c3ccccc23)C1c1ccccn1 (stereo not drawn),-7.65
4,CCCCOc1[nH]c2nc(-c3ccco3)n(Cc3ccco3)c(=N)c2c1C#N,-69.1
5,O=C1CCN(Cc2ccc(Cl)cc2)N1,10.8
6,COc1ccc(OCCNS(=O)(=O)Cc2ccccc2)cc1,0.161
7,CCc1cc(=O)oc2c(CNCc3ccc(OC)cc3OC)c(O)c(Cl)cc12.Cl,13.3
8,CN(Cc1ccccc1)S(=O)(=O)c1ccc(NS(=O)(=O)Cc2ccccc2)cc1,0.139
9,Cc1ccc(CN2CCN(Cc3ccccc3-c3ccco3)CC2CCO)o1 (stereo not drawn),-22.3
10,C=CCNC(=O)c1ccc2nc(-c3ccccc3)c(-c3ccccc3)nc2c1,-15.4
11,CCOc1ccc(OCC)c(NC(=O)CN2CCN(CC)CC2)c1.Cl,-43.3
12,Cc1ccc2nc(-c3ccc(N4C(=O)CC(N5CCN(CCO)CC5)C4=O)cc3)sc2c1 (stereo not drawn),-3.5
13,COc1ccc(/C=C(/NC(=O)c2ccccc2)C(=O)N2CCCC2)cc1,2.89
14,COc1ccc(S(=O)(=O)N2Cc3ccccc3CC2C(=O)O)cc1 (stereo not drawn),-13.1
15,NC(=O)CSc1nc2cc([N+](=O)[O-])ccc2n1-c1cccc(C(F)(F)F)c1,-69.9
16,CCN(CC)CCN(C(=O)c1ccc(S(=O)(=O)N(CC)c2ccccc2)cc1)c1nc2c(OC)ccc(OC)c2s1.Cl,-27
17,CCOC(=O)c1c(NC(=O)CNC2CCCCC2)sc(C)c1C,10.3
18,O=C(CN1C(=O)C2CCCCC2C1=O)Nc1nc(-c2ccc(F)cc2)cs1 (stereo not drawn),5.21
19,CC(NC(=O)CCc1nc2cc(S(=O)(=O)N3CCOCC3)ccc2n1C)c1ccc(S(N)(=O)=O)cc1 (stereo not drawn),-57.9
20,CCCOc1ccccc1N/C(N)=N/c1nc(C)cc(C)n1,-85.8

row,SMILES,"hERG current change (%, negative = inhibition) at 10uM [%]"
1,Cc1csc(NC(=O)CCC(=O)N(CC(=O)NC2CCCC2)c2ccccc2)n1,-3.43
2,Cn1nc(C(=O)N2CCN(c3ccccc3F)CC2)c2c1-c1ccccc1S(=O)(=O)C2,-21.2
3,CCOc1ccc(C2N(c3ccc(OC)cc3)C(=O)C3CCCN32)cc1OC (stereo not drawn),-3.49
4,Cl.Fc1ccc2c(c1)nnn2C1CCN(Cc2nnnn2CCc2ccccc2)CC1,-61.3
5,Cc1cccc(-c2nc(CN3CCN(Cc4cccc(F)c4)CC3)c(C)o2)c1,-47
6,COc1ccc(N(CC(=O)Nc2ccccc2C(=O)N2CCOCC2)S(=O)(=O)c2ccc(F)cc2)cc1,-44.6
7,CSc1ccc(CCNC(=O)c2cc(-c3ccccc3)c(N3CCOCC3)s2)cc1,-1.02
8,CCCCCCCCCC(=O)N/N=C(\C)c1cccnc1,9.29
9,CCCCOC(=O)Cn1c(=O)n(CC(=O)OCCCC)c2ccccc21,-33.9
10,CNC(=O)c1ccsc1NC(=O)CS(=O)(=O)c1ccc(Cl)cc1,-38.6
11,CCc1ccc(OCC(=O)NNC(=O)c2nn(CC)c(=O)c3ccccc23)cc1,-57.9
12,CN(C)c1ccc(NC(=O)Nc2csc3ccccc23)cc1,18.4
13,Clc1ccc(CSc2ccc(-c3cccnc3)nn2)cc1,-48.6
14,Cc1cc(C(=O)Nc2c(F)cc(F)cc2Br)n(-c2ccccc2)n1,16
15,O=P(O)(O)CCP(=O)(c1ccccc1)c1ccccc1,9.46
16,CCN1C(=O)/C(=C\c2ccco2)C(C(=O)OC)=C1C,10.4
17,O=C(CNC(=O)c1ccco1)Nc1ccncc1,-5.14
18,CC(C)CN1CCC(=O)N(CCO)CC1,1.33
19,CN(C)CCCN(C(=O)c1ccc(S(=O)(=O)N2CCc3ccccc3C2)cc1)c1nc2ccc(F)cc2s1.Cl,1.76
20,CCOC(=O)C1CCCN(Cc2nc(N)nc(Nc3ccccc3OC)n2)C1 (stereo not drawn),-70.8
